# MCF10A rereplic: A quantitative high throughput screen for small molecules that induce DNA re-replication in MCF 10a normal breast cells; actives 2.9% (n = 350,000); Potency, µM (titrated, usually from 46.1 µM), without a hit: at the highest dose activity, positive = re-replication, most hits filed as activators; AID 624296, 2012; MCF 10A DNA re-replication, Hoechst nuclear intensity, 48 h; further: potency means the concentration at half of the fitted maximal effect; % of control where 0% means no effect; nearly all actives have a fitted effect of over 50% in size
# Vif-APOBEC3F blk: qHTS for Inhibitors of Vif-A3F Interactions: qHTS; actives 0.2% (n = 390,000); HeLa A3F-eYFP + Vif (tagged APOBEC3F with the HIV-1 protein that degrades it), YFP fluorescence increase; Potency, µM (doses to about 46.1 µM), inactives show top-dose activity, negative = active; further: potency means the concentration at half of the fitted maximal effect; % of control where 0% means no effect; nearly all actives have a fitted effect of over 65% in size
#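 Fluorescence increase (Ex 488/Em 500-530) after overnight compound treatment at 37 deg C flags inhibition of Vif-driven A3F-eYFP loss in stable HeLa A3F-eYFP/Vif cells seeded overnight beforehand.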
# Giardia killer: Small Molecules that selectively kill Giardia lamblia: qHTS; actives 0.15% (n = 340,000); activity change, % at 7.66 µM, hits read low; Giardia lamblia trophozoite viability; in the data active means activity change below about -80%; inconclusive means between about -30% and that limit;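 further: parasites exposed to compound for two days anaerobically before the ATP read; on the % scale 0 is the no-effect control and ±100 the full control effect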
#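 Killing of trophozoites was scored by loss of ATP luminescence after a 48 hrs anaerobic exposure to compounds at 37 deg C, using 100 cells per well.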
# Vif-A3G inh: qHTS for Inhibitors of Vif-A3G Interactions: qHTS | DNA dC->dU-editing enzyme APOBEC-3G (Homo sapiens), Q9HC16 | HeLa A3G-eYFP + Vif (tagged APOBEC3G with the HIV-1 protein that degrades it), YFP fluorescence, overnight | Potency, µM (doses to about 46.1 µM), for inactives: at the highest dose activity, negative = active, usual class: inhibitors | actives 0.076% (n = 410,000); further: potency means the concentration at half of the fitted maximal effect; on the % scale 0 is the no-effect control and ±100 the full control effect; nearly all actives have a fitted effect of over 60% in size
# Target sequence (Q9HC16 whole entry, looked up): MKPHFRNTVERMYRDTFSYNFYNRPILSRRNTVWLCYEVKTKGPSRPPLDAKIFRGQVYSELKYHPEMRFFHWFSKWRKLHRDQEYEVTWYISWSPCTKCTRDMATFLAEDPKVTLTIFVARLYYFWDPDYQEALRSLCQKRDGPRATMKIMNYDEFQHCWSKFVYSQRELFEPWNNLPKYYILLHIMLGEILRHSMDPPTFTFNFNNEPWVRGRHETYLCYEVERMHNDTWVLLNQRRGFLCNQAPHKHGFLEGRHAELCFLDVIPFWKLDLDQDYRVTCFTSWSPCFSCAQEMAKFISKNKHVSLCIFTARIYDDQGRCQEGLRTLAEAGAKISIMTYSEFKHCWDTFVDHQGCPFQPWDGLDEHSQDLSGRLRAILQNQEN
#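 Read-out is eYFP fluorescence (Ex 488/Em 500-530) from Vif-expressing HeLa A3G-eYFP cells; more signal means A3G escaped Vif-mediated degradation. Cells plated overnight, compound pinned in, incubated overnight at 37 deg C.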
# SW480 rereplic: A quantitative high throughput screen for small molecules that induce DNA re-replication in SW480 colon adenocarcinoma cells. Potency, µM (doses to about 46.1 µM), inactives show at the highest dose re-replication activation, hits mostly activators. AID 624297, 2012. actives 1.8% (n = 340,000). SW480 DNA re-replication, Hoechst DNA content imaging, 48 h; further: potency means the concentration at half of the fitted maximal effect; % of control where 0% means no effect; nearly all actives have a fitted effect of over 55% in size
#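 SW480 cells exposed to compounds for 48 hr at 37 C, 5% CO2, then Hoechst-stained 40 min. Nuclear DNA content imaged by fluorescence scanning (405 nm excitation, 500-530 nm emission); re-replication scored as increased high-intensity nuclei.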
# IL-1B inflam inh: qHTS for Inhibitors of Inflammasome Signaling: IL-1-beta AlphaLISA Primary Screen; activity change, % at 57.5 µM; actives 4.7% (n = 360,000); AID 743279, 2014; THP-1 LPS/ATP IL-1B secretion, AlphaLISA, 16 h; hits give low values; in the data active means activity change below about -50%; inconclusive means mostly about -30% to -49%; further: on the % scale 0 is the no-effect control and ±100 the full control effect
#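 Secreted IL-1B measured by AlphaLISA bead assay after 16 h compound exposure of THP-1 cells; compounds (final up to 57.5 uM) added 1 h before LPS (250 ng/mL) and ATP (1.25 mM) stimulation; lower signal means less secretion.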
# * hit, by the source's call; ? = inconclusive; nt = no result shown. Compounds with a hit are over-represented: about 6.9% of the library has one in this group of screens. Unless noted, the call rests on the fitted dose curve; in most records, active means well fitted curve in the direction sought with a large enough effect; inconclusive means small, poorly fitted or top-dose-only effect, or another doubt; inactive means no such curve, though single readings can be large; an effect the other way counts as inactive or inconclusive.
SMILES,MCF10A rereplic,Vif-APOBEC3F blk,Giardia killer,Vif-A3G inh,SW480 rereplic,IL-1B inflam inh
CC(C)c1ccc(NC(=O)CSc2nc(=O)n(CCCN3CCOCC3)c3c2CCCC3)cc1,?,8%,-1,-3%,1%,-10
Cc1ccc(Cn2c(SCC(=O)N(C)C3CCS(=O)(=O)C3)nc3ccccc3c2=O)cc1 (configuration not stated),5%,8%,2,-2%,-7%,-55*
COc1ccccc1C(=O)NCCn1cc(SCc2ccc(C)cc2)c2ccccc21,nt,-1%,nt,-1%,nt,nt
CNC(=O)c1cnc2sc(N3CCCCCC3)nn2c1=O,nt,-1%,nt,-3%,nt,nt
CC(=O)c1c(C)[nH]c(C(=O)C(C)Sc2nnc(NC3CC3)s2)c1C (configuration not stated),18µM*,0%,19,0%,-2%,27
CCC1=NN(C(=O)c2ccccc2Br)C(O)(c2ccc(Br)cc2)C1 (configuration not stated),12%,-6%,22,1%,12%,-13
Cc1ccc2nc(N(CCCN(C)C)C(=O)c3ccco3)sc2c1,-2%,-15%,-2,2%,6%,-11
Cc1ccc(NCc2ccccc2O)cc1,-3%,-4%,-20,4%,-12%,-17
COCCCNC(=O)/C=C/c1ccc(Cl)cc1Cl,0%,7%,1,-8%,-4%,-24
Cc1cnc(NC(=O)CCc2ccccc2)s1,10µM*,-21%,-23,?,13µM*,10
Cc1ccc(S(=O)(=O)Nc2ccc3c(c2)nc2n3CCN(Cc3ccccc3)C2)cc1,-1%,-7%,-10,3%,1%,-69*
C#CC(=O)N(c1cccc(OC)c1)C(C(=O)NC1CCCC1)c1cccs1 (configuration not stated),-2%,-12%,3,-17%,-9%,-102*
Cc1ccc(NC(=S)N/N=C/c2c(C)nn(-c3ccccc3)c2N2CCCC2)cc1,?,-14%,-7,-5%,14%,30
CC1=NN(C(=O)c2ccc(Cn3nc(C)cc3C)o2)C(O)(C(F)(F)F)C1 (configuration not stated),2.3µM*,-5%,-4,-6%,3.7µM*,-5
O=C(CC1C(=O)NCCN1C(=O)Nc1ccc(F)cc1F)Nc1cc(Cl)ccc1Cl (configuration not stated),14%,-6%,4,-1%,-2%,nt
CC(=O)/C=C/c1ccc2ccccc2n1,15µM*,-16%,9,?,9.2µM*,-120*
O=C(Nc1cccc([N+](=O)[O-])c1)c1cc(S(=O)(=O)N2CCOCC2)cs1,4%,-5%,13,0%,8%,-20
Cc1ccc(CSc2nc(-c3ccc(C(C)(C)C)cc3)nc3cc(=O)[nH]n23)cc1,nt,2%,nt,10µM*,nt,nt
Cc1ccc(NC(=O)c2cccs2)cc1NC(=O)c1ccc(F)cc1,2%,-18%,-11,-14%,4%,-60*
CCCC(=O)Oc1ccc2[nH]c(C(=O)c3cc4ccccc4[nH]3)cc2c1,nt,nt,nt,0%,nt,nt
COc1cccc(NC(=O)CSC2=Nc3ccccc3N=C(c3ccc(F)cc3)C2)c1,nt,-1%,nt,-7%,nt,nt
Cc1ccc2nc(SCC(=O)c3c(C)[nH]c4ccccc34)[nH]c2c1,13µM*,-10%,0,-4%,9%,?
CCCc1sc(N/N=C/c2ccccn2)nc1-c1ccc(F)cc1,0%,-11%,15,-17%,-6%,-100*
CCOC(=O)c1ccc(NC(=O)C(CC)Sc2nnc3c4ccccc4n(C)c3n2)cc1 (configuration not stated),nt,-7%,nt,-8%,nt,nt

# Assay outcomes: PubChem, National Center for Advancing Translational Sciences (NCATS)
